# TbREL1 inh: TbREL1 inhibition, primary screen. inhibition, % at 9.66 µM. TbREL1 RNA ligation, FRET fluorescence. actives 0.49% (n = 89,000);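 active = inhibition above the mean inhibition across all screened compounds plus 3 SD, cut at about 11% in these data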;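 also: 0% = plate median of test wells and 100% = NSC42067 control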
# Target sequence (P86926 whole entry, looked up): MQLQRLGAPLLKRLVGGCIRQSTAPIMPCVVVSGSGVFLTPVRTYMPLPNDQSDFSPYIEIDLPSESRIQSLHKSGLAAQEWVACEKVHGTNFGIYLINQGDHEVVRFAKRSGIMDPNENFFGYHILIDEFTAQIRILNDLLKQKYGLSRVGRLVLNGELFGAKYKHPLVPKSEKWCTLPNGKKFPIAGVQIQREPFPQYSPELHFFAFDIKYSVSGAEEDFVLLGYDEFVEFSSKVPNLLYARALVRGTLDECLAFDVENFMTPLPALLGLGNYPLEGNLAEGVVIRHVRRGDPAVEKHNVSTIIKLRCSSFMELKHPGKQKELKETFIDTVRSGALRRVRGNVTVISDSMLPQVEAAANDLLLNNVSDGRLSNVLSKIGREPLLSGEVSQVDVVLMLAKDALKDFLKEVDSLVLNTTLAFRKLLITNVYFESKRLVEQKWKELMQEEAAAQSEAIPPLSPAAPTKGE
# TbREL1 conf: TbREL1 inhibition, confirmation | shares compounds with TbREL1 inh | TbREL1 RNA ligation, FRET fluorescence | inhibition, % at 9.66 µM | actives 37% (n = 390) | AID 1117282;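 active = mean inhibition across replicates above a set limit taken from the earlier primary screen, cut at about 11% in these data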;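 also: 0% = REL1 with substrate and DMSO and 100% = REL1 plus control inhibitor NSC42067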
# The depositor's hits bear a star. The full list was thinned out, with hits kept by preference.
SMILES,TbREL1 inh,others
O=S(=O)(c1ccc(Cl)s1)N1CCC(c2nc3ccccc3o2)CC1,2,
CCOc1ccc(NC(=O)CSC2=NN3CCCC(=O)N=C3S2)cc1,-3,
C#CCOCCOCCOCCNc1nc(N2CCN(C(=O)[C@H](CCCCN)n3cc([C@@H](N)[C@H](C)CC)nn3)CC2)nc(N2CCN(C(=O)[C@H](CCC(=O)O)n3cc([C@@H](N)CCCCN)nn3)CC2)n1,4,
Cn1cccc1CC(=O)NN=C/C=C\c1ccco1,67*,TbREL1 conf=2
COc1ccccc1N(Cc1ccccc1)S(=O)(=O)c1cccc(C(=O)NC2CC(C)(C)NC(C)(C)C2)c1,11*,TbREL1 conf=14*
Nc1cc(S(=O)(=O)O)cc([N+](=O)[O-])c1O,21*,TbREL1 conf=59*
C=CCNCCOCCOc1ccc(C)cc1Br,5,
O=C(Cn1nc(-c2ccccc2)ccc1=O)NCCc1cccc(F)c1,-2,
COC(=O)[C@H](Cc1ccc(O)cc1)NC(=O)Cn1ccc(NC(=O)OCc2ccccc2)nc1=O,0,
Nc1ccc(C(=O)O)cc1[N+](=O)[O-],0,
COc1ccc(N2CCN(CCCNC(=O)Cn3c(=O)c4cccn4c4c(C)ccnc43)CC2)cc1,-9,
COC(=O)C1=C(C)N(CC(C)C)C(=S)NC1c1cccc(F)c1 (centres undefined),-5,
CC(=O)Nc1ccc(C(=O)N2CCCCC2c2cc(C(=O)N3CCOCC3)no2)cc1 (centres undefined),-2,
CCC[C@H]1[C@@H](OC(=O)NCc2ccc(Cl)cc2)CC[C@@]23CCCN2C(=O)CCC[C@@H]13,-3,
O=C(C1CCC1)N1CCc2cc(S(=O)(=O)N3CCN(c4ccccc4F)CC3)ccc21,-2,
COc1ccc(CN(C)CC(O)COC(c2ccc(OC)cc2)c2ccc(OC)cc2)cc1 (centres undefined),13*,TbREL1 conf=8
COc1cccc(OCCNCc2ccccc2)c1,1,
COc1cccc(C(=O)N[C@H](C(=O)N2CCC[C@H]2C(=O)NCCc2ccccc2Cl)C2CCCCC2)c1,1,
CCCC1CCC2(CC1)CCC2OC(=O)Nc1cc(C)cc(C)c1 (centres undefined),0,
Nc1cc2c([N+](=O)[O-])cccc2o1,-3,
O=C(CSc1nnc(-c2ccco2)n1-c1ccc(Cl)cc1)Nc1ccc(S(=O)(=O)Nc2nccs2)cc1,3,
C#CCOCCOCCOCCNc1nc(N2CCOCC2)nc(N2CCN(C(=O)CCCCCCCCCCNC(=O)[C@H](CO)n3cc(CCCSC)nn3)CC2)n1,-3,
Cc1onc(C(=O)N2CCN(C(c3ccc(Cl)cc3)c3ccc(Cl)cc3)CC2)c1[N+](=O)[O-],-2,
Cc1ccc(C(OCC(O)CN2CCCCC2)c2ccccc2)cc1 (centres undefined),13*,TbREL1 conf=6
O=c1c2cc3ccccc3nc2ncn1CCc1ccc(Cl)cc1,2,
SMILES,TbREL1 inh,others
Cc1cc(=O)c(C(=O)O)nn1-c1ccccc1[N+](=O)[O-],1,
COC(=O)C1=C(C)N(Cc2ccc(C(F)(F)F)cc2)C(=NCc2cccc(C(F)(F)F)c2)NC1c1ccccc1C(F)(F)F (centres undefined),20*,TbREL1 conf=25*
CCCN(CC1CC1)C(=O)CNc1nnnn1-c1ccccc1,0,
Cc1ccccc1CN1CCCCC(NC(=O)c2ccc(F)cc2F)C1=O (centres undefined),5,
CCC[C@H]1[C@@H](NC(=O)/C=C/c2ccccc2)CC[C@@]23CCCN2C(=O)CCC[C@@H]13,-2,
CC(C(=O)N1CCc2ccccc21)N1CCN(S(=O)(=O)c2ccc3c(c2)OCCCO3)CC1 (centres undefined),-3,
CC(C)C(C)NC(=O)Cn1cnc2c(oc3ccccc32)c1=O (centres undefined),2,
COc1ccc(-n2c(-c3ccccc3)nnc2-c2ccc(Cl)cc2)cc1,-4,
O=c1c(O[C@H]2O[C@@H](CO)[C@H](O)[C@@H](O)[C@@H]2O)c(-c2ccc(O)cc2)oc2cc(O)cc(O)c12,3,
COc1cccc(C(=O)N2CCn3c2nc2ccccc23)c1,12*,TbREL1 conf=7
COC(=O)C1=C(C)N(Cc2cccc(C(F)(F)F)c2)C(=NCc2cc(OC)c(OC)c(OC)c2)NC1CCc1ccccc1 (centres undefined),12*,TbREL1 conf=20*
CC(C)(C)[C@@H]1/C(=C/C2CC2)N2C(=O)C[C@@H](c3ccccc3)N=C2N1Cc1ccc2c(c1)OCO2,2,
CC1(C)CC(NC(=O)Nc2ccc([N+](=O)[O-])cc2)CC(C)(C)N1,0,
O=C(O[C@H]1CC[C@@]23CCCN2C(=O)CCC[C@H]3C1)N1CCN(c2ccccc2)CC1,8,
Cc1cc(C)nc(SCC(=O)Nc2nccs2)n1,0,
COc1ccc(OC)c(S(=O)(=O)N2CCC(c3cn4ccccc4n3)CC2)c1,-1,
CCc1ccc(NC(=O)C[n+]2cc(-c3ccc(C)cc3)n3c2CCC3)cc1,13*,TbREL1 conf=14*
Cc1ccc(N(C)S(=O)(=O)c2c[nH]c3ccc([N+](=O)[O-])cc23)cc1,14*,TbREL1 conf=9
O=C(NCCc1ccccc1F)c1ccc2c(c1)ncn2C1CCCCC1,3,
O=C(Nc1cccc(F)c1)O[C@@H]1CC[C@@]23CCCN2C(=O)CCC[C@H]3C1,-1,
Cc1ccc(C[n+]2cc(-c3ccc(Cl)cc3)n3c2CCC3)cc1,8,
COc1cccc(NC(=O)CSCC(=O)Nc2ccccc2)c1,-1,
O=C(O)CCc1ccc(-c2ccccc2)n1CC(=O)O,-3,
CCCC1CCC2(CC1)CCC2OC(=S)Nc1ccccc1C(F)(F)F (centres undefined),-3,
Cc1cc(C)n(CCC(=O)N/N=C/c2ccc(O)cc2O)n1,12*,TbREL1 conf=5
SMILES,TbREL1 inh,others
COC(=O)[C@@H](N[C@H](/C=C/c1ccccc1)[C@@H](O)Cc1ccccc1)c1ccccc1,-5,
Cc1[nH]cnc1/C=N\NC(=O)c1cccc(S(=O)(=O)N(C)C)c1,9,
C=CCn1c(SCC(=O)Nc2ccccc2-c2ccccc2)nnc1-c1ccc(Cl)cc1,0,
COc1ccc(NC(=O)CC2C(=O)N(c3ccc(OC)cc3)C(=O)N2C(C)C)cc1 (centres undefined),2,
CN(Cc1ccccc1F)C(=O)C1C2C=CC3(CN(Cc4ccccc4)C(=O)C13)O2 (centres undefined),-1,
COC(=O)C1=C(C)N(Cc2ccccc2C(F)(F)F)C(=NCc2ccc(OC)cc2)NC1c1cccc(Cl)c1 (centres undefined),19*,TbREL1 conf=18*
C/C=C(/C)C(=O)Nc1cccc(C2=NOC3(C2)C[C@H](C(N)=O)N(C(=O)c2ccccc2)C3)c1 (some centres undefined),-2,
CC(C)N1CCc2c(sc(NC(=O)C(F)(F)F)c2-c2nc3ccccc3s2)C1,2,
COc1cc2nc(N(CCCN(C)C)C(=O)c3ccc(S(=O)(=O)N4CCc5ccccc5C4)cc3)sc2cc1OC,-2,

# High-throughput results: PubChem, The Scripps Research Institute Molecular Screening Center
